Compound activity from PubChem BioAssay.
Rows were chosen to be rich in hits. Some 2.2% of all compounds tested hit in one or more screens of this group.
NALP1 inh: inhibitors of NALP1 inflammasome in yeast | actives 0.61% (n = 280,000) | S. cerevisiae NALP1/ASC/caspase-1 growth, X-gal OD620, 72 h | inhibition, % at 10 µM; in the data active = inhibition mostly above about 24%, no sharp cut-off; inactive = mostly below about 32%
dFosB act: activators of mouse delta FosB homodimer. P13346. purified delta FosB, TAMRA-CDK5 oligo fluorescence polarization; percent of positive-control signal above neutral wells. activation, % at 25 µM. actives 0.99% (n = 340,000);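 active = mean activation above about 17%, with every replicate also reaching it, limit read from the data, passing the limit was not always enough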
Target sequence (P13346 whole entry, looked up): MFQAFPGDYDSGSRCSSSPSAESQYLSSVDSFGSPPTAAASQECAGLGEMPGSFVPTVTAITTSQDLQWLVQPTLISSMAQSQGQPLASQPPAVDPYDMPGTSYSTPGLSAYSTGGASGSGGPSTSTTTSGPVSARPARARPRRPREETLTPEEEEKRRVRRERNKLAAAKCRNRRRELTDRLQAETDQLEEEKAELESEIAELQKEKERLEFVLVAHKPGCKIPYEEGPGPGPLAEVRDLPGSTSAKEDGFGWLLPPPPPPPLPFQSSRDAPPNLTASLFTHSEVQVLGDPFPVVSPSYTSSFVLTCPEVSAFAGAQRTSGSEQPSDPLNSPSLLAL
ZTA DNA inh: ZTA (EBV) inhibition in EBNA-1 counter-screen | P03206 | ZTA-DNA binding, fluorescence polarization | inhibition, % at 11 µM | actives 0.15% (n = 320,000) | AID 2234; in the data active = inhibition above about 33%
Target sequence (P03206 whole entry, looked up): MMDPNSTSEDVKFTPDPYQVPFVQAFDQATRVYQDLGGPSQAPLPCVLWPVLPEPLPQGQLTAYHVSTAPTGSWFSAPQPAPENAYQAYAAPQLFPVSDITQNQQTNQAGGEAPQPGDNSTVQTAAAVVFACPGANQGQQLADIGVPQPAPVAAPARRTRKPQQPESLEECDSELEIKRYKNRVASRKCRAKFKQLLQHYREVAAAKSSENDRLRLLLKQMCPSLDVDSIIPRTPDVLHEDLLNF
NALP3 yeast inh: blocks the NALP3 inflammasome reconstituted in yeast; Yeast reconstituted NLRP3/ASC/caspase-1, beta-gal luminescence, 24 h; inhibition, % at 10 µM; actives 0.39% (n = 330,000); AID 2825;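 active = inhibition of 50% or more; inactive = inhibition below 50%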;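 also: plate controls were induced DMSO wells for no effect and uninduced yeast grown without galactose for full effect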
EBNA-1 inh: blocks EBNA-1 binding to DNA; EBNA-1 DNA binding, fluorescence polarization; inhibition, % at 14.8 µM; actives 0.34% (n = 300,000); AID 1950; in the data active = inhibition above about 28%
PolyA inh: blocks polyadenylation in yeast reporter cells; AID 1875; activity score, % at 12 µM; actives 0.02% (n = 300,000); S. cerevisiae SKY197-pL101 polyadenylation reporter, beta-gal luminescence; efflux-impaired pdr1/pdr3 knockout yeast; score 100 = 6 SD above DMSO;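 active = lowest replicate activity score at least 50, where 100 means six control SD above control mean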;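 also: yeast exposed to compound for 9 h at 30 °C; higher score means more reporter readthrough which indicates perturbed polyadenylation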
Numbers without * were called inactive; · = no result given; ! = not confirmed by another sample.

SMILES | NALP1 inh | dFosB act | ZTA DNA inh | NALP3 yeast inh | EBNA-1 inh | PolyA inh
CCc1ccc(OCCNc2cc(N3CCNC(C)C3)ccc2[N+](=O)[O-])cc1 (centres undefined) | · | 45* | 20 | 24 | · | ·
O=C(Oc1ccc(/C=N/NC(=O)c2ccccc2F)cc1)c1ccccc1 | 31 | 17* | 9 | 5 | -7 | -8
COc1ccc(/C=C(\NC(=O)c2ccco2)C(=O)NC(Cc2ccccc2)C(=O)O)cc1 (centres undefined) | 14 | 5 | -4 | -5 | -3 | 0
C=CCn1c(NC(C)c2cc(Cl)ccc2O)nc2ccccc21 (centres undefined) | 47* | -11 | 0 | 18 | -1 | 2
COc1ccc(CNC(=O)CN2CCN(C(c3ccccc3)c3ccccc3)CC2)cc1 | 37* | -10 | -7 | 16 | 4 | 5
Cc1cccc(NC(=O)CN2C(=O)S/C(=C\c3ccc(O)c([N+](=O)[O-])c3)C2=O)c1 | 8 | 3 | 17 | 29 | 5 | -22
COc1cccc(N2CCN(C(=O)c3ccc(=O)oc3)CC2C)c1 (centres undefined) | 40* | 0 | 3 | 6 | 3 | -11
CC1CN(c2ccc([N+](=O)[O-])c(NCCOc3ccc(Cl)cc3)c2)CC(C)N1 (centres undefined) | 16 | 37* | · | 29 | · | 1
COc1ccccc1-n1nnnc1SCC(=O)N(C)C1CCS(=O)(=O)C1 (centres undefined) | · | -3 | -1 | 10 | · | ·
N#CC12CCCCC1CC1CCCCC1(C#N)N2Cc1ccccn1 (centres undefined) | 38* | 1 | 12 | 13 | 0 | 0
C=C(C)CSc1nc2sc3c(c2c(=O)n1-c1ccc(C)cc1)CCN(C)C3 | 25 | -13 | · | 9 | · | -10
COc1ccc(C)cc1S(=O)(=O)N(C)CC(=O)N1CCN(C)CC1 | 40* | -3 | 5 | 6 | 0 | -2
COc1cc(/C=C2\C(=O)ON=C2c2ccccc2)cc(Cl)c1O | 8 | 18* | -14 | 8 | -5 | 19
CCC/C(O)=C1\C(=O)CCCC1=NCCc1c(C)[nH]c2ccc(OC)cc12 | 19* | -4 | 2 | 2 | 9 | -4
CN1CCN(c2nc(-c3ccccc3O)nc3ccccc23)CC1 | 36 | 8 | -2 | 29 | 4 | -5
COCC1CCN(Cc2c(C(=O)N3CCc4ccccc4C3)nc3ccc(Cl)cn23)C1 (centres undefined) | -4 | -16 | · | 17 | · | -2
O=C(Cc1ccccc1)NNS(=O)(=O)c1ccccc1[N+](=O)[O-] | 16 | 2 | -11 | 11 | -13 | 11
CC(=O)N1CCN(c2ccc(C(N)=O)cc2[N+](=O)[O-])CC1 | 32* | -3 | 15 | -6 | -3 | -2
CCN(CC)S(=O)(=O)c1ccc2[nH]cc(C(=O)NCCN3CCCCCC3)c(=O)c2c1 | 32* | -14 | -15 | -17 | -6 | 1
CCOC(=O)[C@H]1[C@H]2COc3ccccc3[C@@H]2N2C(=O)CN(Cc3ccc(C)cc3)C(=O)[C@@]12C | · | -2 | · | -4 | · | ·
Cc1ccc2c(c1)C1C=CCC1C(C(=O)O)N2 (centres undefined) | 19 | · | 28 | · | 45* | -29
O=C(Nc1ccc(Cl)cc1Cl)N1CCN(c2ncccn2)CC1 | 42* | -4 | -14 | 24 | -1 | -1
Cc1cccc(-n2nc(C(=O)c3ccco3)cc(-c3nc4ccccc4[nH]3)c2=N)c1 | 40 | 34* | -1 | 4 | -6 | -18
COc1ccc(NC(=O)/C(C#N)=C/c2ccc(Sc3nncn3C)c([N+](=O)[O-])c2)cc1 | -23 | -12 | 2 | 15 | -3 | -22
Cc1ccc(CCNC(=O)C2CCN(S(=O)(=O)c3cccc4cccnc34)CC2)cc1 | 8 | 2 | -2 | 22 | 5 | 17
SMILES | NALP1 inh | dFosB act | ZTA DNA inh | NALP3 yeast inh | EBNA-1 inh | PolyA inh
C=CCNc1nc(NCc2ccccc2)c(C#N)c2c1CN(C)CC2 | 6 | 4 | -2 | 20 | 3 | 4
Cc1cccc(NC(=O)C2CCCN2C(=O)Oc2ccccc2)c1 (centres undefined) | 45* | 3 | -5 | 7 | 2 | 11
Cc1ccc(S(=O)(=O)N2CCN(C(=O)COC(=O)c3cnc(C)cn3)CC2)c(C)c1 | · | 0 | -12 | 2 | 4 | -3
COCCn1c(-c2ccccc2)csc1=Nc1cccnc1 | -16 | 5 | -7 | 8 | -2 | -22
Cc1ccc(S(=O)(=O)/N=c2\ccc(Cl)cn2C(F)F)cc1 | 38* | -1 | -9 | -5 | -5 | 0
N/C(=N\OC(=O)CC1CCCCC1)c1ccc(Cl)cc1 | 32* | 3 | 24 | 26 | 5 | 0
COc1ccc(-n2c(C)cc(/C=C3\SC(=S)N(Cc4ccco4)C3=O)c2C)cc1 | 5 | -12 | -13 | · | -1 | -1
Cc1ccc(OCc2cc(C(=O)NC3CCc4ccccc43)no2)cn1 (centres undefined) | -12 | -12 | · | 32 | · | -6
COC(=O)c1ccccc1NC(=O)c1ccc(Cn2cc(Cl)cn2)o1 | 16 | -7 | -1 | 15 | -5 | -18
CC(=O)N1CCN(C(=O)COC(=O)c2ccc(S(C)(=O)=O)cc2)CC1 | · | 1 | · | -10 | · | ·
Nc1cccc2c(=O)[nH][nH]c(=O)c12 | · | -5 | · | · | · | ·
O=C(CCN1C(=O)/C(=C/c2ccccc2Cl)SC1=S)NCCc1ccc(O)cc1 | 16 | 23* | -9 | 13 | -10 | 6
COc1cc(NC(C)=O)ccc1-c1cc2ccccc2oc1=O | 12 | -10 | -4 | 4 | 1 | -10
CCCCCC(=O)Nc1ccc(N2CCOCC2)c(S(=O)(=O)Nc2ccc(OC)cc2)c1 | · | -2 | 11 | 1 | 7 | -4
C[C@H](NC(=O)[C@@H]1Cc2ccccc2CN1C(=O)OC(C)(C)C)C(=O)NCc1ccco1 | -2 | -8 | -5 | 8 | -5 | 0
O=C(COC(=O)Cc1ccc(S(=O)(=O)N2CCOCC2)s1)NCc1ccccc1 | 5 | -12 | 10 | 0 | 15 | 903*
Cc1cc(-c2ccccc2)c2ccc(NC(=O)C(C)(C)C)nc2n1 | 24 | -26 | -1 | 32 | -9 | -1
O=C(Nc1cc(S(=O)(=O)Nc2ccccc2Cl)ccc1O)c1sc2cc(Cl)ccc2c1Cl | 15 | 101* | -17 | 8 | -2 | 9
CN1CCN(S(=O)(=O)c2ccc(NC(=S)NC(=O)C(C)(C)C)cc2)CC1 | 80* | -7 | -4 | 17 | 2 | -2
CC(C)(C)Cc1nnc(NC(=O)CCc2ccccc2)s1 | -3 | -8 | 8 | 17 | 2 | -9
CCc1nnc(NC(=O)CSc2nc(C)cs2)s1 | -8 | 2 | -24 | 10 | -4 | 8
CC(C)N(C(=O)[C@H]1C[C@H](CC(=O)NCCC2=CCCCC2)C(=O)N2CCc3c([nH]c4ccc(Cl)cc34)[C@]12C)C(C)C | · | -3 | · | · | · | ·
Cc1nc2c(-c3ccccc3)c(C)nn2c(C)c1CCC(=O)O | 15 | 3 | 9 | 25 | -9 | 2
O=C(Nc1ccc(C(F)(F)F)cc1)c1ccc(NC(=O)C2CCCO2)cc1 (centres undefined) | 30 | 17* | 13 | 17 | 7 | -31
